Laboratory results published in ChEMBL document CHEMBL4513216, “Probing the Open Global Health Chemical Diversity Library for Multistage-Active Starting Points for Next-Generation Antimalarials” (ACS Infect Dis, 2020).
Hit rate of the full screen: of about 69,000 compounds, about 8,600 (12%) showed an effect of 50% or more. The sample holds strong results, similar compounds and a random draw of the others, so the mix is not that of the screen.

Test system: Plasmodium berghei
Assay: Screen against P. berghei liver stage (PbLuc), transformed with Luciferase, at 10uM
Assay type: functional, HepG2
Settings: tested at 10 uM

Compound | INHIBITION
CCC(C(=O)NC1(C(N)=O)CCCC1)n1cccn1 (stereo not drawn) | 55.9%
Cc1cc(-c2cccc(-c3ccn(CCCO)n3)c2)nc(N(C)C)n1 | -22.8%
CN(C)C(=O)COC1COC2(CCN(CC3CC3)CC2)C1 (stereo not drawn) | 37.6%
Cc1noc(NC(=O)c2ccc(C#N)cc2)n1 | -0.96%
CNC(=O)CCc1cccc(C2CCCN(c3cc(C)ncn3)C2)n1 (stereo not drawn) | 44.8%
CC(=O)N1CCC(Cc2cnc(-n3ccnc3)cn2)CC1 | 17.1%
CC(C)c1nn(C)c(N(C)C)c1CNC(C)c1ccccc1F (stereo not drawn) | 15.5%
Cc1nc[nH]c1CN1C[C@H]2CC[C@@H](C1)N(C(=O)CCNS(C)(=O)=O)C2 | 26.8%
COCCCNC1CCCN(c2ccc(C)nn2)C1 (stereo not drawn) | -28.7%
CNC(=O)[C@H]1C[C@H]2OCC[C@H]2N(CCOc2ccc(Cl)cc2)C1 | -52.3%
CN(C)C(=O)c1nn(C)c2c1CN(Cc1ccc(F)cc1)C2 | 31.7%
Cc1cnn(CC2CCCN2Cc2noc(-c3ccccc3)n2)c1 (stereo not drawn) | 23.5%
O=C(c1ccco1)N1CCCC(c2cc(C(F)(F)F)[nH]n2)C1 (stereo not drawn) | 36.1%
CCCOc1ccc(CC2=NC(C)(CO)CO2)cc1 (stereo not drawn) | 58.3%
Cc1nnc(SCC(=O)N2C[C@@H]3CC[C@H]2CN(c2ncccn2)C3)[nH]1 | 19.4%
Cc1ccccc1CN(C)C(=O)CCc1nc(-c2nnc[nH]2)no1 | 13.7%
Cc1cnn(C2CCCN(C(=O)c3cccc(-n4cnnn4)c3)C2)c1 (stereo not drawn) | 14.75%
Cn1nccc1-c1ccc2nc(C3CCN(CCO)CC3)nn2c1 | 33.4%
Cc1ncc2c(n1)CCN(Cc1nc(Cc3ccccc3)no1)C2 | -154%
CN(C)C(=O)N1Cc2nnn(C)c2C(COCC2CC2)C1 (stereo not drawn) | 41.8%
Cc1noc(C)c1C(=O)N1CCC2(CCc3ccccc3C(=O)N2)C1 (stereo not drawn) | 9.925%
O=C(CCc1cc2n(n1)CCCN(C(=O)[C@H]1CCCO1)C2)NC1CC1 | 33.4%

Compound | INHIBITION
C[C@@H]1CN(Cc2ccccn2)C[C@]12CCN(Cc1cccnc1)C2=O | -38.1%
CS(=O)(=O)c1ccc(NC(=O)CSc2ccc3c(c2)CCC3)cn1 | 53.4%
Nc1nccc(N[C@H]2CN(CC(=O)NC3CCCCC3)C[C@@H]2C2CC2)n1 | 56.2%
Cc1noc([C@@H]2C[C@H]3OCC[C@H]3N(C(C)C)C2)n1 | -18.2%
CCN(Cc1ccccc1)C(=O)CN1CCCCC1Cn1cncn1 (stereo not drawn) | 38.5%
N#Cc1ccc(S(=O)(=O)NC(=O)c2csc(-c3ccco3)n2)cc1 | 54.3%
CC1CCCN1Cc1cccc(C(=O)Nc2ccc3c(c2)CCC3=O)c1 (stereo not drawn) | 58.6%
NS(=O)(=O)c1ccc(C(=O)N2CCCC2c2ccccc2)o1 (stereo not drawn) | 12.7%
Cc1ccc(CC(=O)N2CCOC(c3ncc(CN(C)C)[nH]3)C2)s1 (stereo not drawn) | 7.19%
CC(O)(CNC(=O)c1c(F)cccc1Cl)c1ccco1 (stereo not drawn) | 55.6%
N#CCCNC(=O)CN1CC(n2cccn2)C1 | 53%
CNC(=O)[C@@H](c1ccccc1OC)N1CCC[C@H]1C(=O)N1CCC1 | -37.8%
CCS(=O)(=O)N1CCc2ccc(NC(=O)Nc3ccccc3)cc21 | 88.5%
c1cnn(CC2CCCCN2Cc2nc(-c3ccoc3)no2)c1 (stereo not drawn) | 31.8%
Cc1csc(NC(=O)CN(C)CCOc2cccc(F)c2)n1 | 1.05%
Cn1nnc2c1C(COCC1CC1)CN(C(=O)[C@H]1CCCO1)C2 (stereo partly drawn) | 68.9%
Cc1cc(-c2n[nH]c3c2CN(S(=O)(=O)c2ccsc2)CC3)c(C)o1 | 54.4%
C=C(C)CN(CC)C(=O)CN(C)C1CCc2ccccc21 (stereo not drawn) | -2.725%
CC(C)c1ncc2c(n1)CN(Cc1nc(-c3cccnc3)no1)CC2 | 33.7%
CC(NC(=O)C1CCCC1)c1nc(-c2ccccc2)c[nH]1 (stereo not drawn) | 31.7%
O=C(Cc1cccc(O)c1)N1CCCC(O)(CN2CCOCC2)CC1 (stereo not drawn) | 6.26%
Cc1nc(-c2cc(Cl)c3c(c2)CC(CN)O3)c[nH]1 (stereo not drawn) | 24.4%

Compound | INHIBITION
CC(C)C(=O)N1CCN(C(=O)c2cscn2)[C@H]2CS(=O)(=O)C[C@H]21 | 26.8%
CCOCCCn1c(NC(=O)c2cnc(C)s2)nc2ccccc21 | 57%
COc1cc(C(=O)N(CCC#N)Cc2ccccn2)cc(OC)c1C | 7.9%
Cc1nc(NCC2CC2)nc2c1COCC21CCN(S(=O)(=O)C2CC2)C1 (stereo not drawn) | 66%
O=C(Cn1cccn1)NCC(c1cccs1)N1CCCC1 (stereo not drawn) | 28%
O=C(NCc1ccc(-n2cncn2)nc1)c1cc(Cl)ccn1 | 45%
c1cc(CN2CCOC(Cn3cccn3)C2)c2c(c1)OCCO2 (stereo not drawn) | 25.1%
O=C1CC2(CCN(Cc3ncc[nH]3)CC2)CN1Cc1cc(F)cc(F)c1 | -6.05%
CN(C)c1cc(CNC(=O)c2cccc(F)c2)ccn1 | 24%
O=C(Nc1ccc(-n2cccn2)cc1)N1CCOCC(O)C1 (stereo not drawn) | 53.6%
CCc1nnc(CN2CCOC(Cn3cc(C)cn3)C2)o1 (stereo not drawn) | 15.5%
CN(C)C(=O)C1CCCN1CCCNC(=O)c1cccc2[nH]ncc12 (stereo not drawn) | 23.2%
Cn1nc(CNC(=O)c2ccc3c(c2)OCO3)c2c1CCOC2 | 40.8%
O=C(Cc1ccon1)N1CCN(c2ccc(F)cc2Cl)CC1 | 50%
CN(C)CCN1CCCC12CCCN(Cc1ccoc1)C2 (stereo not drawn) | 21.6%
CN1CCC(N(C)C(=O)c2cnn(-c3ccccc3Br)c2N)CC1 | 27.3%
Cc1cc(NCCC(=O)NC2CCCC2)nc(-c2ccncc2)n1 | 4.52%
O=c1cc(N2CCNCC2)cnn1CCc1ccc(F)cc1 | 32.8%
CCNc1cc2c(nn1)CCN(C(=O)CC1CCCC1)C2 | 17.4%
CCn1ncc2c1C(COCC1CC1)CN(c1ccc(C)nn1)C2 (stereo not drawn) | 86.2%
CCc1ccsc1C(=O)N1CCCN(Cc2nccn2CC)CC1 | 30.65%
Cc1nn(C)c(C)c1-c1cc(-c2cnn(C)c2C2CC2)c(C#N)c(N)n1 | 34.5%

Compound | INHIBITION
Cc1cccc(S(=O)(=O)N2CCCC3(CCCN3S(C)(=O)=O)C2)c1 (stereo not drawn) | -61.6%
O=C(NCC1CCC1)c1cccc(CN2CCS(=O)(=O)CC2)c1 | 33.4%
O=C(NCCc1coc(-c2ccccc2)n1)NC1CC1 | 44.1%
NC(=O)N1CCC2(CC1)CN(c1ncccn1)CCO2 | 25.2%
COCCOCC(=O)Nc1nc2c(OC)cc(F)cc2s1 | 7.65%
CCc1nc(C)cn1C(=O)Nc1ccc(C)cc1 | -4.82%
Cc1cnc(N2CC[C@@H]3O[C@@H](COCC(=O)N(C)C)CC[C@@H]32)nc1 | 18.2%
c1ccc2c(Cc3nnc([C@H]4CCN(C5CCOCC5)C4)o3)c[nH]c2c1 | 56.1%
COc1ccc(N2CCN(C(=O)c3cc(=O)c(OC)c[nH]3)CC2)cc1 | -13.8%
Cc1ccc(-n2nnc(C(=O)NCCS(N)(=O)=O)c2C2CC2)cc1 | 58.5%
CNc1nc(CNC(=O)Nc2ccccc2SC)cs1 | 6.14%
CC(=O)N1C[C@H]2CC[C@@H](C1)N(S(=O)(=O)c1cc(F)ccc1C)C2 | -18.1%
CCNc1ncc(C(=O)NCc2csc(-c3cnccn3)n2)cn1 | -10.5%
COC(=O)CC1CCCCN1CC(=O)Nc1cc(F)ccc1F (stereo not drawn) | 47.2%
CN(C)c1nc2sc(C(=O)N3CCN(C(=O)OC(C)(C)C)CC3)cc2s1 | -9.39%
CCN(CC1CCOC1)C(=O)c1ccccc1S(C)(=O)=O (stereo not drawn) | 45.7%
CCc1ncc(CN(C)C2CCN(C(C)C)CC2)cn1 | -27.1%
CNC(=O)CN1CCC(CN(C)Cc2ccncc2Cl)CC1 | -22.1%
Cc1ccc(CN2CC[C@H]3OCC[C@@H](C(=O)N4CCCCO4)[C@@H]3C2)o1 | 61.5%
CCOCC1CN(S(=O)(=O)c2cccc(C)c2)Cc2nccn2C1 (stereo not drawn) | 13.1%
CN(CC1(CO)CCC1)C(=O)C1CCC(=O)N(Cc2ccc(Cl)cc2)C1 (stereo not drawn) | 49%
O=C(NCc1ccccc1)C1CN(c2ccccn2)CCO1 (stereo not drawn) | 22%

Compound | INHIBITION
CCn1ncnc1CN(CCOC)Cc1ccc(C)cc1 | 49.9%
CC(C)c1cc(NC(=O)CN2CCCC2c2noc(C(C)C)n2)on1 (stereo not drawn) | 52.3%
CN(C)C1CCCN(C(=O)c2cccc(-c3ncc[nH]3)c2)CC1 (stereo not drawn) | 12.8%
O=C(NCCc1cc2nc(-c3ccncc3)ccn2n1)C1CCOCC1 | 17.14%
Fc1ccccc1CN1CCCN(c2ccc3cc[nH]c3n2)CC1 | 70.4%
COC(=O)CCN(CC1CCOC1)C1CC1 (stereo not drawn) | 43.9%
Cc1cc(CNc2ccccc2N2CCCCC2)no1 | 28.6%
CCc1csc(CNCC(=O)Nc2ccc(Cl)c(C)c2)n1 | 49%
CC(C)OCCCN(CC(=O)N1CCNCC1)C(=O)c1cccc(Cl)c1 | 25.9%
O=C(Nc1cn[nH]c1)NC1CCN(c2ccccc2OC(F)F)C1 (stereo not drawn) | 29.8%
Cc1cccc(-c2nnn3c2COC(CNS(=O)(=O)C2CC2)C3)c1 (stereo not drawn) | 44.8%
CCN1CCn2c(-c3cccc(F)c3)cnc2C12CCN(C(C)=O)CC2 | 85.2%
CN(C)CCN1CCCC12CCN(C(=O)c1cnccn1)CC2 | 24.9%
CC(C)c1nc(C2CCCN(C(=O)CCc3cscn3)C2)no1 (stereo not drawn) | -43.5%
O=C(c1cc(C2CCCN(Cc3ccccn3)C2)no1)N1CCCC1 (stereo not drawn) | 7.52%
Cc1nc(C)n(C2CCCN(C(=O)c3csnn3)C2)n1 (stereo not drawn) | 11.6%
Cc1nc(N(C)C)nc(C)c1NC(=O)c1ccccc1F | 64.3%
Cc1ncccc1-c1cc2cccnc2n1CCCNC(=O)C1CC1 | 25.8%
N#Cc1cccc(CNCCNC(=O)Cc2cccc(F)c2)c1 | 29.2%
O=C([C@H]1CCCO1)N1CCC2(CC1)C(=O)N(CC1CC1)c1ccccc12 | 17.4%
